Screens deposited in PubChem by Johns Hopkins Ion Channel Center.
KCNK3 inh – human KCNK3 channel inhibition, primary screen; O14649; B-score at 10 µM; CHO-KCNK3 thallium flux, FluxOR fluorescence; stronger effect = lower value; 340,000 compounds, 0.84% hits;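 active = B-score under library mean minus 4 SD, starting fluorescence ratio at most library mean plus 5 SD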;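 note: more negative B-score means stronger inhibition of thallium flux through KCNK3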
Kir21 block – Kir2.1 (mouse) channel inhibition; P35561; HEK293-Kir2.1, FluxOR thallium flux fluorescence; stronger effect = lower value; B-score at 10 µM; 310,000 compounds, 0.85% hits;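 active = fluorescence ratio B-score at or below minus 3 SD of library scores, with starting-brightness B-score within 2 SD, cut at about -4.2 in these data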;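 note: channel flux triggered by added potassium and thallium sulfate stimulus; B-score of peak minus minimum fluorescence over baseline after thallium stimulus; more negative B-score means stronger Kir2.1 block with less thallium influx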
Target sequence (P35561 whole entry, looked up): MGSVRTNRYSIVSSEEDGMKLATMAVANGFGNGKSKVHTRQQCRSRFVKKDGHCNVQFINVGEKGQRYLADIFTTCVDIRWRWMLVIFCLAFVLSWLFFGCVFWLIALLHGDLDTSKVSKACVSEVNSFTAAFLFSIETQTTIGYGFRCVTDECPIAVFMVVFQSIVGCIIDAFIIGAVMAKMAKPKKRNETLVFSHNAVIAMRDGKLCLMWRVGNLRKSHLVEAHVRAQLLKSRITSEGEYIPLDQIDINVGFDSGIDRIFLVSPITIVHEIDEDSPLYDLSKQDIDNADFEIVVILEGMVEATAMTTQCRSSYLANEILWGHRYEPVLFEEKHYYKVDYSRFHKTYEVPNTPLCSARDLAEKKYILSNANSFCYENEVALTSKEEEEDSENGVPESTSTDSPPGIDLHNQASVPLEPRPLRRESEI
TMEM16A act – activators or potentiators of mouse TMEM16A chloride channel. Q8BHY3. HEK293 TMEM16A/YFP-H148Q/I152L, iodide quench fluorescence; stronger effect = lower value. B-score at 10 µM. 340,000 compounds, 0.3% hits. AID 623877;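 active = fluorescence-ratio B-score plate-corrected deviation score at least 3 library SD below zero, with starting fluorescence score within 5 deviations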;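 note: channel opened by trigger with iodide after compound preincubation; score built on the fluorescence ratio of max minus min over baseline; more negative score means more quench and so TMEM16A activation or potentiation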
KCNK9 inh – inhibitors of human KCNK9 two-pore domain potassium channel | Q9NPC2 | HEK293 KCNK9, FluxOR thallium flux fluorescence; stronger effect = lower value | B-score at 10 µM | 310,000 compounds, 1.2% hits | AID 488922;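 active = ratio B-score over 3 SD below the library mean, with starting fluorescence within 5 SD of its mean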;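 note: negative B-score means less thallium flux so channel inhibition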
ANO1 block – inhibitors of mouse TMEM16A calcium-activated chloride channel | 310,000 compounds, 1.2% hits | normalized B-score (activity score, 25-100; higher = stronger inhibition) at 10 µM | Q8BHY3 | HEK293 TMEM16A/YFP iodide influx fluorescence, ionomycin;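 active = ratio plate-corrected score three or more library SD toward inhibition, starting fluorescence score within five deviations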;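 note: score derived from kinetic fluorescence span divided by baseline fluorescence per well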
* hit, by the source's call; i = inactive; nt = no result shown. A selection: hits, their analogues and other compounds. The true share with any hit is near 3.5%.

SMILES	KCNK3 inh	Kir21 block	TMEM16A act	KCNK9 inh	ANO1 block
N#CC1=C(N)C2=CCCC[C@H]2[C@H](c2cccc(F)c2)C1(C#N)C#N	i	-5.4*	i	i	i
O=c1c2ccccc2n(CC(O)CN2CCCCC2)c2ccccc12 (configuration not stated)	i	0.07	i	-8.1*	i
O=C(CSc1ccc([N+](=O)[O-])cc1)NNC(=O)c1ccccc1F	i	-1.4	i	i	i
COc1ccc(Cn2ccnc2SCC(=O)Nc2ccccc2OC)cc1	i	-4.5*	i	i	i
c1cc(C(c2nnnn2C2CCCCC2)N2CCN3CCCC3C2)ccn1 (configuration not stated)	i	-0.83	i	i	i
COc1ccc(NC(=O)c2ccco2)cc1NC(=O)c1ccccc1	i	1.5	i	i	nt
CS(=O)(=O)N(Cc1ccc(Cl)cc1)c1ccc(C(=O)N/N=C/c2cc3ccccc3nc2Cl)cc1	i	-0.85	i	-7.3*	i
Cc1nn(-c2ccccc2)c(Cl)c1/C=C1\SC(=S)NC1=O	i	-0.1	i	i	100*
COc1ccccc1OCc1nnc(SCC(=O)c2cc(Cl)ccc2OC)o1	i	1.8	i	i	100*
CCCNC(=O)c1ccccc1NC(=O)COc1cccc2c1OC(C)(C)C2	i	-1.6	i	i	i
Cc1ccc(-c2noc(CCCC(=O)Nc3cccnc3)n2)cc1	i	0.52	i	i	25*
Fc1ccc(CNCc2ccccc2Cl)cc1	i	-0.16	i	i	i
COc1ccc([C@H]2CC(=O)C=C(c3ccc4ccccc4c3)C2)cc1OC	i	nt	i	nt	nt
COC(=O)C(NC(=O)c1ccc(F)cc1)(Nc1ncc(S(=O)(=O)c2ccc([N+](=O)[O-])cc2)s1)C(F)(F)F (configuration not stated)	i	1.5	i	i	i
CCOC(=O)c1c(NC(=O)CSc2nnnn2C)sc(C)c1C	i	0.27	i	i	i
COC(=O)C1=C(N)c2c(F)cccc2C1(C#N)c1ccc(F)cc1 (configuration not stated)	i	-1	i	i	i
COc1cc(/C=N/NC(=S)NC2CC3CC2C2C=CCC32)ccc1O (configuration not stated)	i	-1.3	i	i	100*
O=C(N/C(=C\c1ccc([N+](=O)[O-])cc1)C(=O)N1CCCCC1)c1ccccc1Br	i	1.6	i	i	i
CN(Cc1ccccc1)CC1C2CCC(C2)C1O (configuration not stated)	i	nt	i	nt	nt
C=CCc1ccc(OCCOc2cccc3cccnc23)c(OC)c1	i	-0.99	i	i	i
Cc1ccc(NS(=O)(=O)c2ccc(OCC(N)=O)cc2)cc1	i	-1.8	i	i	i
Cc1ccc(S(=O)(=O)N(C)C)cc1NC(=O)c1cc(=O)[nH]c2ccccc12	i	0.01	-6.6*	i	i
Cc1ccc(C)c(N2CCN(CCCNC(=O)Cn3cccc3C(=O)c3ccccc3)CC2)c1	i	-5.4*	i	i	i
Cc1ccc(-c2nc(CN(CC3CCC3)CC3CCCO3)c(C)o2)s1 (configuration not stated)	i	-1.3	i	-7.1*	i
CCOC(=O)c1c(-c2ccccc2)oc2ccc(OCC(O)CN(C)C)cc12 (configuration not stated)	i	-7.8*	i	i	i
SMILES	KCNK3 inh	Kir21 block	TMEM16A act	KCNK9 inh	ANO1 block
Cc1cc(C)c2nc(Nc3nc(CSc4nc5ccccc5[nH]4)cc(=O)[nH]3)nc(C)c2c1	i	nt	-6.4*	nt	nt
O=C(CCSC1=NCCCN1)c1ccc(F)cc1	i	nt	i	nt	nt
NC(=O)CCN1CCN(CCOC2Cc3cc(Cl)ccc3Sc3ccccc32)CC1 (configuration not stated)	i	-6.4*	i	i	i
Cc1cccc(Nc2nc(NCCCN3CCOCC3)nc(N)c2[N+](=O)[O-])c1	i	-0.48	i	i	i
COc1ccc(C)cc1Nc1n[n+](-c2ccccc2)c(-c2ccc(OC)c(OC)c2OC)s1	i	-4.9*	i	i	i
CCN(CC(=O)Nc1ccccc1C(F)(F)F)C(=O)c1ccccc1OCc1ccc(F)cc1	i	nt	i	nt	nt
COc1ccc(C2CC(c3cccs3)=NN2S(C)(=O)=O)cc1 (configuration not stated)	i	0.02	i	i	i
O=C1CCCN1CCCN=c1c([N+](=O)[O-])nn(-c2ccc(Cl)cc2)n1O	i	1.3	-42*	i	nt
Cc1cc(OCC(=O)NNC(=S)NC(=O)c2ccc(Br)o2)ccc1Cl	i	-0.63	-4.6*	i	25*
COC(=O)c1cc(S(=O)(=O)NCCc2ccc(C)cc2)c[nH]1	i	-2.6	i	i	25*
CCOC(=O)c1c(S(=O)(=O)Nc2ccc(C)c(F)c2)c(C)n(C)c1C	i	0.38	i	i	i
CCc1cc2c(COC(=O)c3cccc(S(C)(=O)=O)c3)cc(=O)oc2cc1O	i	2.3	i	i	i
CCOC(=O)c1cc2c(=Cc3ccc(N(C)C)cc3)c3ccccc3n2[n+]1C	-11*	nt	i	nt	nt
CCc1ccc(CN(C)C(=O)c2cc(COc3c(F)cccc3F)on2)cc1	i	0.21	-26*	i	i
Cc1ccc(-c2nc(CCNC(=O)c3ccco3)cs2)cc1	i	-3	i	i	25*
S=C(NC1CC1)NC1CCCc2ccccc21 (configuration not stated)	i	0.09	i	i	i
Cc1nc(Cc2nnc(SCC(=O)Nc3c(C)cccc3C)o2)cs1	i	1.3	i	i	i
CC(=O)N(Cc1ccccc1C)c1cccc(C)c1C	i	-4.6*	i	i	i
O=C1c2ccsc2SCCN1Cc1c(Cl)cccc1Cl	i	-2.2	i	i	i
COc1ccccc1NS(=O)(=O)c1cc(-c2cc(C)no2)ccc1OC	i	-1.8	i	i	100*
Cc1ccc(Nc2nc(-c3c(C)nc4ncccn34)cs2)cc1	i	0.95	i	i	i
Oc1ccccc1CNc1ccc(OC(F)(F)F)cc1	i	-0.31	i	i	i
